This is a sample that favours compounds with a hit; in the whole collection about 8.7% have one here.
Vaccinia Venus: inhibitors of vaccinia virus (Venus reporter). Vaccinia virus Venus reporter expression, fluorescence. hit rate 0.46% among 330,000. Potency, µM (top dose mostly 36.5 µM), usual class: inhibitors. AID 720580; calls by dose curve; tested in A549 cells; note: nearly all actives have a fitted effect of over 30% in size
VACV mCherry inh: vaccinia inhibition (mCherry reporter) | Vaccinia virus mCherry reporter infection, fluorescence | Potency, µM (series often up to 36.5 µM), most hits filed as inhibitors | hit rate 0.63% among 310,000 | AID 720579; calls by dose curve; tested in A549 cells; note: nearly all actives have a fitted effect of over 35% in size
Pf growth 48h: inhibits P. falciparum growth in the first generation, 48 h. P. falciparum luciferase growth in erythrocytes, 48 h. Potency, µM (highest dose often 28.7 µM), actives largely listed as inhibitors. hit rate 5.9% among 310,000
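Erythrocytes infected with P. falciparum carrying an integrated firefly luciferase reporter (2% hematocrit, 0.1% parasitemia final) were exposed to compounds in RPMI 1640 with 0.5% Albumax at 37 C, 5% CO2. Growth inhibition was scored as reduced luminescence.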
Pf growth 96h: inhibits malaria parasite growth, 96 h; hit rate 6.9% among 320,000; Potency, µM (doses to about 28.7 µM), usual class: inhibitors; P. falciparum luciferase reporter growth, 96 h
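P. falciparum expressing integrated firefly luciferase, in erythrocytes at 2% hematocrit, 0.05% parasitemia, incubated with compounds 96 h at 37 C, 5% CO2. Growth inhibition read as loss of luminescence; two-generation exposure targets delayed-death apicoplast inhibitors.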
AMA1 RON2 block: disrupts binding of P. falciparum AMA1 to RON2. AlphaScreen AMA1-biotinylated RON2 peptide binding. Potency, µM (highest dose often 58.2 µM), actives largely listed as inhibitors. hit rate 0.2% among 360,000. AID 720542; note: nearly all actives have a fitted effect of over 45% in size
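AMA1 (3D7) with his tag at 25 nM final met compounds first, then biotinylated RON2 peptide at 25 nM; detection used donor plus acceptor beads, 10 µg/mL apiece, read by AlphaScreen after 30 min at room temperature.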
Of the large screens only hits and unclear results are named; the others gave an inactive call. Unless noted, calls come from the whole dose curve; as a rule, active = well fitted curve in the direction sought with a large enough effect; inconclusive = small, poorly fitted or top-dose-only effect, or another doubt; inactive = no such curve, though single readings can be large; an effect the other way counts as inactive or inconclusive.

Cc1ccc(-n2nc3c(c2NC(=O)/C=C\c2ccc4c(c2)OCO4)CSC3)c(C)c1	Pf growth 48h inconclusive, Pf growth 96h 13µM
Cc1cc(C(=O)N2CCc3c([nH]c4ccccc34)C2c2c(F)cccc2Cl)no1 (stereo not drawn)	Pf growth 48h 5.86µM
O=C(CSc1ncnc2c1cnn2-c1ccccc1Cl)N1CCN(C(=O)c2ccco2)CC1	Pf growth 96h 7.38µM
CCc1ccc(NC(=O)CC2C(=O)N(c3cccc(OC)c3)C(=O)N2C2CCCC2)cc1 (stereo not drawn)	none (no result: Pf growth 48h, Pf growth 96h, AMA1 RON2 block)
Cc1cccc(N2CCN(S(=O)(=O)c3cn(C)c(C)n3)CC2)c1C	none (no result: Pf growth 48h, Pf growth 96h, AMA1 RON2 block)
Cc1cccc(C)c1OCCSc1nc2ccccc2n1CC(=O)O	Pf growth 96h 11.7µM
Cc1sc(NC(=O)/C=C/c2ccc3c(c2)OCO3)nc1-c1ccccc1	none
Cc1ccccc1-n1nc2c(c1NC(=O)/C=C\c1ccc3c(c1)OCO3)CSC2	Pf growth 48h inconclusive, Pf growth 96h 12µM
COc1ccc(C(c2nnnn2C2CCCC2)N2CCN(c3ccccc3)CC2)cc1 (stereo not drawn)	Pf growth 48h 9.28µM, Pf growth 96h inconclusive
COc1ccc(C(=O)NCC(=O)OCC(=O)c2cccc3ccccc23)cc1	none (no result: Pf growth 48h, Pf growth 96h, AMA1 RON2 block)
CCc1nc(SCC(=O)Nc2cc(C)ccc2OC)c2c(C)c(C)sc2n1	none
CN1/C(=C\C(=O)CSc2nnc(N)s2)C(C)(C)c2ccccc21	none
COc1ccc(CNC(=O)C(C)n2nc(C)c3c(C)n(-c4ccc(C)cc4)nc3c2=O)cc1 (stereo not drawn)	Pf growth 48h 13µM
CC(c1nnnn1C(C)(C)C)N(Cc1cccnc1)Cc1ccccc1Cl (stereo not drawn)	VACV mCherry inh inconclusive, Pf growth 48h 13.1µM (no result: Pf growth 96h)
COc1cc(OC)c(NC(=O)Nc2sc3nc4n(c(=O)c3c2C)CCC(C)CC4)cc1Cl (stereo not drawn)	none (no result: Pf growth 48h, Pf growth 96h, AMA1 RON2 block)
c1ccc2oc(CCc3nc4ccccc4o3)nc2c1	none
CCOC(=O)c1cc(-c2ccccc2)sc1NC(=O)C(C)OC(=O)c1cccnc1Cl (stereo not drawn)	Pf growth 96h 9.28µM
CC1C/C(=N/N2C(=O)CSC2=S)CC(C)(C)C1 (stereo not drawn)	Pf growth 96h 13.1µM (no result: VACV mCherry inh)
Cc1nc2cccnc2n1-c1cccc(C(=O)NCCc2ccc(S(N)(=O)=O)cc2)c1	none (no result: Pf growth 48h, Pf growth 96h, AMA1 RON2 block)
COC(=O)c1cnc(NCc2ccc(F)cc2)c2ccccc12	none (no result: Pf growth 48h, Pf growth 96h, AMA1 RON2 block)
Cc1nc2nc(SCC(=O)N3CCOCC3)nn2c(C)c1Cc1c(F)cccc1Cl	Pf growth 48h 3.7µM (no result: Vaccinia Venus, VACV mCherry inh)
Cc1ccc(C(C(=O)NC2CCCC2)N(Cc2ccco2)C(=O)CCC(=O)Nc2cc(C)on2)cc1 (stereo not drawn)	Pf growth 48h inconclusive, Pf growth 96h 13µM
Cc1csc(N(C(=O)c2cccc(S(=O)(=O)N3CCCC3)c2)c2ccccc2)n1	Pf growth 96h inconclusive (no result: VACV mCherry inh, Pf growth 48h)
CCOC(=O)CSc1nc2ccc(NC(=O)c3ccc(F)cc3)cc2s1	none (no result: Pf growth 48h, Pf growth 96h, AMA1 RON2 block)
CC(C)(C)n1nnnc1C(c1cccs1)N(Cc1cccnc1)Cc1ccccc1Cl (stereo not drawn)	Pf growth 48h 2.94µM (no result: Vaccinia Venus, VACV mCherry inh)
CC(C)(C)C1CCc2sc(-c3nnc(CCl)o3)cc2C1 (stereo not drawn)	Pf growth 48h 13µM, Pf growth 96h inconclusive (no result: Vaccinia Venus, VACV mCherry inh)
CCC(Oc1ccccc1)C(=O)Nc1ccc2oc(-c3ccc(OC)cc3)nc2c1 (stereo not drawn)	none (no result: Pf growth 48h, Pf growth 96h, AMA1 RON2 block)
CCCN(CCC)C(=O)Cn1c(=O)n(-c2ccc(CC)cc2)c(=O)c2c3c(sc21)CCC3	none (no result: Pf growth 48h, Pf growth 96h, AMA1 RON2 block)
O=[N+]([O-])c1cccc(/C=C/c2nc3ccc([N+](=O)[O-])cc3[nH]2)c1	Vaccinia Venus inconclusive, Pf growth 48h 2.9µM, Pf growth 96h 2.3µM (no result: VACV mCherry inh)
O=C(Cn1c(-c2cccs2)cc2ccccc21)NCCCN1CCN(c2cccc(Cl)c2)CC1	none (no result: Pf growth 48h, Pf growth 96h, AMA1 RON2 block)
COc1ccc(-c2ccc(OC)c([C@H]3[C@H]4C=CC[C@@H](C)[C@@H]4C(=O)N3Cc3ccccc3)c2)cc1	Pf growth 48h inconclusive, Pf growth 96h inconclusive

Screens: PubChem BioAssay, National Center for Advancing Translational Sciences (NCATS)
